# Test results reported in PubChem BioAssay AID651965 (National Center for Advancing Translational Sciences (NCATS), 2013).
# Hit rate of the full screen: of about 340,000 compounds, about 6,400 (1.9%) were called active. A call without a number means that no potency is given here. Inconclusive results (about 4%) are left out. The call rests on the fitted dose curve; in most records, active means well fitted falling curve with a large enough effect; inconclusive means small, poorly fitted or top-dose-only effect; inactive means no such curve, though single readings can be large or run the other way. For the sample, actives were picked, then their nearest neighbours and some compounds at random.
# Target: ATP-dependent Clp protease proteolytic subunit (Bacillus subtilis (strain 168)) (UniProt P80244)
# Sequence (P80244 whole entry, looked up): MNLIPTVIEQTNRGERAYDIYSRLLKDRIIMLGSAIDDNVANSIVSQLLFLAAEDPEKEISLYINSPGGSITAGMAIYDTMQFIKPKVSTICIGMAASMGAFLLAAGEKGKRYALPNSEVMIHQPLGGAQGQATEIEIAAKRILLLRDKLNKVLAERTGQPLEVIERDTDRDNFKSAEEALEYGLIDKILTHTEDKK
# Test: qHTS Assay for Activators of ClpP; further: the source files actives as falling curves though it sought activators and does not explain the sign; nearly all actives have a fitted effect of over 65% in size
# Conditions: purified B. subtilis ClpP, FRET peptide cleavage, 20 min; series mostly up to 57.5 µM
# Outline: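 Buffer: 100 mM Tris/HCl pH8, 100 mM KCl, 0.05% low protease BSA, 2.5% glycerol, 0.01% Tween-20. ClpP 10 microg/mL final; 20 min RT; delta FRET normalized to ADEP and DMSO controls.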
# Potency means the concentration at half of the fitted maximal effect.
row,Structure (SMILES),Potency
1,COc1ccc(-c2cc(C(=O)n3cnc4ccccc43)c3ccccc3n2)cc1,31.6 µM (active)
2,COc1ccc(OC)c(NC(=O)C2(C)CCN2C(=O)Cc2ccccc2)c1 (stereo unspecified),inactive
3,CC[C@@H]1CC2=C(C(=O)OC(C)(C)O2)[C@@H](CC)O1,inactive
4,CN1C(=O)c2ccc(NC(=O)C3CCCCC3)cc2C1=O,31.6 µM (active)
5,CC(C)(O)C1=C[N+](=O)CC=C1,inactive
6,COC(=O)[C@]12CCCCC=C1N(Cc1ccco1)C(=O)[C@H](CC(=O)NCC1CCCCC1)C2,inactive
7,COc1cc(CNc2ncnc3c2ncn3[C@H]2CN(Cc3cccs3)C[C@@H](CO)O2)cc(OC)c1OC,inactive
8,CCC(C)(C)C1CCC(=NNC(=O)c2ccc(Br)o2)CC1 (stereo unspecified),25.1 µM (active)
9,CCOC(=O)C1=C(CCc2ccccc2)NC(=O)NC1c1ccc2ccccc2c1 (stereo unspecified),inactive
10,O=S(=O)(c1ccc(Cl)cc1)c1nnn2c1nc(NC1CCCC1)c1sccc12,25.1 µM (active)
11,CC(=O)Nc1ccc(NC(=O)COc2ccc(-c3ccccc3)cc2)cc1,inactive
12,COc1cccc(/C=N/NC(=O)CNC(=O)c2ccc(S(=O)(=O)N3CCOCC3)cc2)c1OC,31.6 µM (active)
13,CN1CCCN(S(=O)(=O)c2ccc3c(c2)OCCO3)CC1,inactive
14,CCc1oc(-c2ccc(OC)cc2)c(C(=O)OCCCCCO)c1C(C)OCCO (stereo unspecified),inactive
15,CNc1cncc(-c2ccc(NS(C)(=O)=O)cc2)n1,inactive
16,CC1=C(C(=O)N(C(C)C)C(C)C)CC(CC(=O)NCCCCc2ccccc2)C(=O)N1CCC1=CCCCC1 (stereo unspecified),inactive
17,COc1ccccc1N1CCN(CCCCOc2ccc(F)cc2)CC1,inactive
18,COc1ccc(CNC(=O)c2ccc3c(O)c(S(=O)(=O)c4ccccc4)c(=O)[nH]c3c2)cc1,inactive
19,COCCCNC(=O)c1cccc2c(-c3ccc(O)c(OC)c3)coc12,inactive
20,O=C(OC1CCOC1=O)c1ccc(-c2nc3ccccc3s2)s1 (stereo unspecified),17.8 µM (active)
21,CCCNC(=O)c1cc2c(c(-c3cccc(-c4ccc(C#N)cc4)c3)n1)[C@@H](CCO)N(C(=O)CC)C2,inactive
22,COc1ccc(Cn2cccc(NC(=O)Nc3ccc(C#N)cc3)c2=O)cc1,12.6 µM (active)
23,[O-][n+]1onc2c1CCc1[nH]c(-c3ccccc3)nc1-2,28.2 µM (active)
24,CN1OC[C@@H]2CN(C(=O)C(C)(C)C)[C@H](c3ccc(-n4ccnc4)cc3)C[C@@H]21,inactive
25,CC(C)OC(=O)CC(=O)CC(O)c1cccc([N+](=O)[O-])c1 (stereo unspecified),inactive
26,COc1cccc(NC(=O)CSc2nnc(-c3cccnc3)o2)c1,inactive

row,Structure (SMILES),Potency
1,CCOCCCNC(=O)c1cn(CC)c2ccc(S(=O)(=O)N3CCc4ccccc4C3)cc2c1=O,inactive
2,O=C1/C(=C/c2ccc3c(c2)OCO3)CCC/C1=C\c1ccc2c(c1)OCO2,28.2 µM (active)
3,Nc1ccccc1-c1nc2ccncc2[nH]1,inactive
4,COc1ccc(NC(=O)C2Cc3c(-c4ccc5c(c4)OCO5)ccnc3O2)cn1 (stereo unspecified),inactive
5,CC(C)c1cccc(-c2csc(C(O)c3ccccc3)n2)c1 (stereo unspecified),inactive
6,CCOC(=O)c1ccn(-c2nc(-c3ccco3)cc(C(F)(F)F)n2)n1,inactive
7,CC(=O)C1=C(O)C(=O)N(c2ccc(Br)cc2)C1c1ccc([N+](=O)[O-])cc1 (stereo unspecified),inactive
8,CCCCCn1nnnc1C1c2ccccc2C(=O)N1Cc1ccco1 (stereo unspecified),inactive
9,COc1ccc(C(C)C)cc1-c1ccc2nncn2c1,inactive
10,Cc1cc2c(cc1C)N1C(=O)c3cc4ccccc4cc3NC(=O)C1C(=O)N2 (stereo unspecified),inactive
11,CCc1nc2ccc(C(=O)N3CCN(c4cccc(Cl)c4)CC3)cc2nc1CC,inactive
12,CC(C)C1CC2=C(C(=O)OC(C)(C)O2)C(c2ccc(F)cc2)O1 (stereo unspecified),inactive
13,COC(=O)C1(C(=O)OC)C/C=C\CN(S(=O)(=O)c2ccccc2[N+](=O)[O-])CCC1,inactive
14,COC(=O)Cc1ccc(NC(=S)NCc2ccccc2)cc1,inactive
15,C[C@H](NC(=O)[C@@H]1CCCN1C(=O)[C@@H]1CCCN1C(=O)c1ccccc1)c1ccccc1,inactive
16,CCC(=O)Nc1c(S(=O)(=O)c2ccccc2)c2nc3ccccc3nc2n1Cc1ccccc1,14.1 µM (active)
17,O[C@@H]1C[C@H](c2ccccc2)N(Cc2cccs2)C[C@H]1n1cc(C2CC2)nn1,inactive
18,COc1ccc2c(c1)c1ncn(Cc3ccccn3)c(=O)c1n2C,inactive
19,Cc1ccc(OCC(=O)Nc2ccc(Cl)c(-c3nc4ccccc4[nH]3)c2)cc1C,inactive
20,Cc1ccc(-c2nc(SCc3ccc(Br)cc3)n3[nH]c(=O)cc3n2)cc1,inactive
21,Cc1ccc(C(=O)COc2cccc(NC(=O)c3ccco3)c2)cc1,15.8 µM (active)
22,COc1cccc(-c2nnc(SCCOc3ccc4c(C)cc(=O)oc4c3)o2)c1,28.2 µM (active)
23,Cc1cc(C)n2nc(C(=O)OCC(=O)N(CCC#N)c3ccc(F)cc3)nc2n1,inactive
24,Cc1ccccc1CN1C(=O)CSCC1(C)C(=O)Nc1c(C)cccc1C (stereo unspecified),inactive
25,Nc1ncnc2c1ncn2[C@@H]1O[C@H](C(=O)N2CCSC2)[C@@H](O)[C@H]1O,inactive
26,O=C(CSc1nc(Nc2ccc(F)c(F)c2)c2ccccc2n1)c1ccc(Cl)cc1,inactive

row,Structure (SMILES),Potency
1,CSc1ccccc1-c1nnc(-c2ccc(Cl)cc2)o1,31.6 µM (active)
2,CCOc1ccc(CC(=O)NC2CCN(Cc3ccccc3)CC2)cc1,inactive
3,O=C(COc1ccccc1C(=O)Nc1ccccc1)Nc1cccc(F)c1,inactive
4,Cc1ccc(N(CCC(=O)O)S(=O)(=O)c2cccc(C(F)(F)F)c2)cc1,31.6 µM (active)
5,O=C(NCc1cccnc1)Nc1ccccc1F,inactive
6,CCCc1nc2ccccc2c(=O)n1NC(=O)c1c(O)c2ccccc2[nH]c1=O,inactive
7,O=C(O)c1cnn2c(C(F)(F)F)cc(-c3ccccc3)nc12,0.631 µM (active)
8,O=C(Cn1nc(Cc2cccnc2)c2ccccc2c1=O)N1CCN(c2ccccc2F)CC1,inactive
9,CCOC(=O)[C@]12CCCC=C1N(Cc1ccc3c(c1)OCO3)C(=O)[C@H](CC(=O)NCc1cccs1)C2,inactive
10,C=C1C=C(C)n2ncc(C(=O)Nc3ccccc3O)c2N1,inactive
11,C[C@@H]1CN([C@H](C)CO)C(=O)CCCn2nncc2CO[C@@H]1CN(C)S(=O)(=O)c1cccc(C#N)c1,inactive
12,CCOC(=O)N1CCC(NC(=O)C(C)n2c3ccccc3c3cnn(C)c(=O)c32)CC1 (stereo unspecified),28.2 µM (active)
13,OC[C@@H]1CN(Cc2ccncc2)C[C@H](n2cnc3c(N4CCN(c5ccccc5)CC4)ncnc32)O1,inactive
14,COc1ccc(NC(=O)CSc2nc3ccccc3[nH]2)cc1,inactive
15,O=C(CSc1nc2c(cnn2-c2ccc(F)cc2)c(=O)[nH]1)N1CCCCCC1,inactive
16,Nc1nc2c(ncn2[C@@H]2O[C@H](CNCc3ccc(OCCCN4CCOCC4)cc3)[C@@H](O)[C@H]2O)c(=O)[nH]1,inactive
17,CCOC(=O)C1C(C)C(C(C)(C)C)N(S(=O)(=O)c2ccc(C)cc2)C1c1ccccc1 (stereo unspecified),inactive
18,COc1cc(NC(=O)c2cc(-c3ccc(F)cc3OC(C)C)n[nH]2)cc(OC)c1OC,inactive
19,Cc1cc(C)cc(OCC(=O)NNC(=O)c2cc3ccccc3oc2=O)c1,inactive
20,COC(=O)c1ccc2nc(-c3ccc(F)cc3)c(Cc3ccc(C)cc3)n2c1,inactive
21,COCCn1c(=S)[nH]c2cc(C(=O)NCCc3ccc(OC)c(OC)c3)ccc2c1=O,inactive
22,CCCNC(=O)c1ccc(N2CCC3(CC2)CC(c2cccc(Br)c2)=NO3)c(NC(=O)c2ccco2)c1,inactive
23,Cc1cc(OCC(=O)NCC(O)c2ccccc2)c2c(C)c(C)c(=O)oc2c1 (stereo unspecified),inactive
24,OCC(O)C(O)C(O)C(O)C=Nc1ccc(/C=C/c2ccnc3ccccc23)cc1 (stereo unspecified),inactive
25,CCOC(=O)c1ccc(NC(=O)CNC(=O)c2ccco2)cc1,inactive
26,NC1=CC(=O)C(=O)c2cccnc21,inactive

row,Structure (SMILES),Potency
1,CCC(=O)N(Cc1cc2ccccc2[nH]c1=O)c1ccc(OC)cc1,inactive
2,CCN(CC)c1ccc(/C=C/c2c(C)cnc3ccc(C)cc23)cc1,inactive
3,CC(=O)Nc1cc(-c2cccc(CO)c2)cn2c(-c3cccc(C(F)(F)F)c3)cnc12,inactive
4,CCOc1cc(C2C(C(=O)OC)=CN(C3CCCC3)C=C2C(=O)OC)cc(Br)c1O,31.6 µM (active)
5,CC1(C(=O)NCc2ccc3c(c2)OCO3)CCN1C(=O)Cc1cccs1 (stereo unspecified),inactive
6,CCOC(=O)C1(C)CCCN(C(=O)c2ccc(F)c(Cl)c2)C1 (stereo unspecified),inactive
7,COc1cc2cc(CN(CCN3CCCC3)C(=O)Nc3ccccc3Cl)c(=O)[nH]c2cc1OC,3.16 µM (active)
8,COc1cc(OC)cc(-c2cc3nc(C4CCN(C(=O)OC(C)(C)C)CC4)cc(=O)n3[nH]2)c1,25.1 µM (active)
9,Cc1ccccc1S(=O)(=O)N1[C@@H](c2cccc(Cl)c2)C(C(=O)OC(C)(C)C)=CC[C@H]1c1ccc(Cl)cc1,inactive
10,Cc1ccc2c(c1)c1ncn(Cc3ccc(F)cc3)c(=O)c1n2C,inactive
11,Fc1cccc(Cc2c(-c3ccc(Cl)cc3)nc3ccc(Cl)cn23)c1,inactive
12,Fc1ccc(CSc2nc(NCc3ccccc3)c3ccccc3n2)cc1,inactive
13,COc1nc(N=C(N)N)nc2c(C)cccc12,3.16 µM (active)
14,CCc1cc(C(=O)N(CC)CC(=O)Nc2c(F)cccc2F)sc1C,inactive
15,CC1CCCN(c2nc3c(S(=O)(=O)c4ccc(C(C)C)cc4)nnn3c3ccsc23)C1 (stereo unspecified),inactive
16,Cc1ccnc(N2CCC(C(=O)NC3CCCCCC3)CC2)n1,25.1 µM (active)
17,CC1CC(C)CN(c2oc(-c3ccc(OCc4ccc(Cl)cc4)cc3)nc2C#N)C1 (stereo unspecified),inactive
18,Cc1ccccc1OCc1ccc(-c2nc(C#N)c(N3CCCCC3)o2)o1,inactive
19,COc1cc(Cl)c(C)cc1NC(=O)[C@@H]1CCCN1C(=O)c1cccs1,inactive
20,COc1ccc(Cn2ccnc2SCC(=O)NCc2ccco2)cc1,inactive
21,CC(=O)Nc1cccc(C(=O)OCC(=O)c2ccc3c(c2)OCO3)c1,12.6 µM (active)
22,Cc1c(C(=O)CN2CCOCC2)[nH]c2ccccc12,inactive
23,CN1C(=O)c2ccc(NC(=O)c3c(F)c(F)c(F)c(F)c3F)cc2C1=O,31.6 µM (active)
